A short description of test [1]: qHTS assay to identify small molecule antagonists of the progesterone receptor (PR) signaling pathway - cell viability counter screen (AID 1346798). Further: series mostly up to about 92 µM; nearly all actives have a fitted effect of over 50% in size. In a few lines:
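Counter screen for cytotoxicity: viability of PR-UAS-bla HEK293T cells was measured with CellTiter-Glo luminescence following 16 hr compound exposure in the presence of R5020.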
Background: In qHTS, concentration-response curves come from the screen itself.

A short description of test [2]: qHTS assay to identify small molecule agonists of the progesterone receptor (PR) signaling pathway - cell viability counter screen (AID 1346799; calls by dose curve; further: nearly all actives have a fitted effect of over 45% in size). In a few lines: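 Cells (PR-UAS-bla HEK293T) are plated at 3,000/well in 2% charcoal-stripped FBS medium, rested 6 hr, dosed and incubated 16 hr at 37C. CellTiter-Glo is then added and luminescence measured after 30 min at room temperature.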

Test [3] is described as follows: qHTS assay to identify small molecule antagonists of the TGF-beta/Smad signaling pathway - cell viability counter screen (AID 1346824). Further: nearly all actives have a fitted effect of over 50% in size. In a few lines:
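Cytotoxicity counter-screen run in the same wells as the beta-lactamase Smad reporter read: CellTiter-Glo luminescence after 30 min at room temperature. HEK 293T SBE-bla cells had 5 hr compound exposure at 37 C with TGF-beta1 (0.25 ng/mL stock).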

The nature of test [4]: qHTS assay to identify small molecule agonists of the TGF-beta/Smad signaling pathway - cell viability counter screen (AID 1346829). Further: top concentration of the series differs between compounds; nearly all actives have a fitted effect of over 45% in size. The method in brief: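 Tox21 qHTS format: SBE-bla HEK 293T cells treated with DMSO-dissolved compounds for 5 hr; CellTiter-Glo luminescence after 30 min at room temperature.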
Test [5] is described as follows: qHTS assay to identify small molecule agonists of the TGF-beta/Smad signaling pathway (AID 1346859; active means well fitted activation curve with a large enough effect in the signal ratio in the repeat runs, not every such curve was filed as active; the % refers to the signal ratio; further: series mostly up to about 77 µM). The method in brief: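 Reporter line: HEK 293T with stably integrated SBE-controlled beta-lactamase. Compound exposure lasts 5 hr at 37 C and 5% CO2; substrate loading follows for 2 hr at room temperature, with emission read at 460 and 530 nm.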
The target in test [6] is Thyrotropin-releasing hormone receptor (Homo sapiens) (UniProt P34981). Nature of the test: qHTS assay to identify small molecule antagonists of the thyrotropin-releasing hormone receptor (TRHR) signaling pathway (AID 1346877; active means well fitted inhibition curve with a large enough effect in the repeat runs, not every such curve was filed as active; further: series mostly up to about 51 µM). In a few lines:
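In this cell-based calcium flux format, HEK293 cells expressing TRHR received test compound for 5 min before the agonist TRH (1 nM final). Dye loading lasted 2 h at 37 °C.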

Test [7] has the same target. Nature of the test: qHTS assay to identify small molecule agonists of the thyrotropin-releasing hormone receptor (TRHR) signaling pathway (AID 1346891; calls by dose curve; further: series mostly up to about 58 µM). The method in brief:
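Cells: TRHR-Hek293, seeded and incubated 18 h. Dye loading: 2 h at 37 °C. Compound added from DMSO stock by pin tool. Read-out: kinetic calcium fluorescence over 3 min.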

A short description of test [8]: Human pregnane X receptor (PXR) small molecule agonists, qHTS cell viability counter screen (AID 1346977). Further: nearly all actives have a fitted effect of over 50% in size. In a few lines: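 Cytotoxicity counter screen run in the same wells as the PXR luciferase assay, using PXR-Luc HepG2 cells in charcoal-stripped serum medium. Viability: CellTiter-Fluor fluorescence after 24hr compound treatment.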
The nature of test [9]: Caspase-3/7 induction in HepG2 cells by small molecules, qHTS assay (AID 1346978). Further: nearly all actives have a fitted effect of over 15% in size. Further: potency means the concentration at half of the fitted maximal effect. The method in brief:
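Caspase-3/7 induction was measured by Caspase-Glo 3/7 luminescence (30 min, room temperature) after a 17 hr compound exposure of wild-type HepG2 cells seeded at 2,000 per well and pre-incubated 5 hr.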

A short description of test [10]: Caspase-3/7 induction in CHO-K1 cells by small molecules, qHTS cell viability counter screen (AID 1346979). Further: nearly all actives have a fitted effect of over 35% in size. Further: potency means the concentration at half of the fitted maximal effect. The method in brief: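 Cytotoxicity counter screen run in parallel with the caspase-3/7 assay: CHO-K1 cells, 16hr compound treatment at 37C, then CellTiter-Fluor for 1hr before fluorescence reading.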

Unmarked numbers belong to inactive results. Results filed as inconclusive are left out. Calls of active or inactive are those of the source. Unless noted, the call rests on the fitted dose curve; in most records, active means well fitted curve in the direction sought with a large enough effect in the repeat runs; inconclusive means weak or mixed curves; inactive means no such curve, though single readings can be large; an effect the other way counts as inactive or inconclusive.
On the % scale 0 is the no-effect control and ±100 the full control effect.

Chain of Thyrotropin-releasing hormone receptor (Homo sapiens) (P34981 whole entry, looked up): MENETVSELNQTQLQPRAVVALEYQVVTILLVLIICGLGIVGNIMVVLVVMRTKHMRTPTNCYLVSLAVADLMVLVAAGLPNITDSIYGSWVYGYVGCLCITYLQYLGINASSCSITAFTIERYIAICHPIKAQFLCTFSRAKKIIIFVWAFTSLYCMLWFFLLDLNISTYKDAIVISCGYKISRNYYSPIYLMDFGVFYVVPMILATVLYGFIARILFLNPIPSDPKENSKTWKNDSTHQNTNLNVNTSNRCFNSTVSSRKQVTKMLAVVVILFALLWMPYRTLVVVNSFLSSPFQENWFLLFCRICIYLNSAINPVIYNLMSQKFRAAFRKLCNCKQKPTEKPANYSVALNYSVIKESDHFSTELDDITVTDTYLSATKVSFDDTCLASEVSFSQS

As to `CCC(O)CO` (centres undefined), the Potency result in test [1], in test [2], in test [3], in test [4], in [6] and in test [7] was “inactive” in each case. Besides, the Potency result in test [8], in test [9] and in test [10] was “inactive” throughout. In [5], the result was inactive.

Turning to `CCN(CC)c1ccc(C=O)cc1`, the Potency result in [1], in test [2], in [3], in [4], in test [6] and in [7] was “inactive” in each case. For the same compound, the Potency entry in [8], in test [9] and in test [10] was “inactive” throughout. Moreover, the compound was classed as inactive in test [5].

Regarding `O=[N+]([O-])c1ccc(CO)cc1`, the Potency entry in [1], in test [2], in test [3], in test [4], in test [6] and in test [8] was “inactive” throughout. The Potency result in test [9] and in test [10] was “inactive” throughout. Moreover, the call in test [5] was inactive.

In the case of `C=CC(=O)OCCOC1C2CCC1C1CC=CC12` (centres undefined), the activity change, negative = cytotoxicity is 13.6% [at 18.9 µM] in test [1]; 1.19% [at 19 µM] in test [2]; 7.46% [at 15.8 µM] in test [4]; 5.4% [at 19 µM] in test [8]; 4.17% [at 19 µM] in test [10]. The viability change, negative = cytotoxic in test [3] is -7.56% [at 15.8 µM]. Moreover, the values for the activation in [5] and in test [7] were -4.69% [at 15.8 µM] and -0.0878% [at 11.8 µM], respectively. The activity, negative = inhibition in [6] is 0.809% [at 10.5 µM]. Further, in [9], the caspase activation is 2.88% [at 19 µM].

In the case of `ClC(c1ccccc1)(c1ccccc1)c1ccccc1`, the Potency entry in test [1], in [2], in [3], in [4], in test [6] and in [7] was “inactive” in each case. Moreover, the Potency entry in [8], in test [9] and in [10] was “inactive” throughout. Moreover, in test [5], the compound was called inactive.

`CCOC=C(C(=O)OCC)C(=O)OCC`: the Potency result in test [1], in test [2], in test [3], in test [4], in [6] and in test [7] was “inactive” each time. The Potency result in test [8], in test [9] and in test [10] was “inactive” in each case. The outcome in test [5] was inactive.

For `O=C1OCc2ccccc21`, the Potency result in test [1], in test [2], in test [3], in test [4], in test [6] and in [7] was “inactive” throughout. In addition, the Potency entry in test [8], in test [9] and in [10] was “inactive” throughout. For the same compound, the compound was classed as inactive in [5].

With `C/C=C/C(=O)C1=C(C)C=CCC1(C)C`, the Potency result in test [1], in [2], in test [3], in test [4], in test [6] and in test [7] was “inactive” throughout. For the same compound, the Potency result in test [8], in test [9] and in test [10] was “inactive” each time. Besides, the compound was classed as inactive in test [5].

Consider `C/C=C/C(=O)OCC(C)C`, for which the Potency entry in [1], in test [2], in [3], in test [4], in [6] and in test [7] was “inactive” each time. Also, the Potency entry in [8] and in test [9] was “inactive” each time. Also, the outcome in test [5] was inactive.

Regarding `COc1c(Br)cc(Br)c(C)c1Br`, the Potency result in test [1], in [2], in [3], in test [4], in test [6] and in test [7] was “inactive” in each case. In addition, the Potency result in test [8], in test [9] and in test [10] was “inactive” each time. Also, the outcome in test [5] was inactive.

Turning to `CCCCCCCCCCCC(=O)Cl`, the Potency result in test [1], in test [2], in [3], in test [4], in test [6] and in test [8] was “inactive” each time. The Potency entry in test [9] and in test [10] was “inactive” throughout. Also, in [5], the call was inactive.

As to `Oc1ccc(Cl)cc1C1CCCC1`, the Potency entry in test [1], in test [2], in test [3], in test [4], in test [6] and in test [8] was “inactive” each time. Besides, the outcome in test [5] was inactive.

In the case of `Cc1ccc(C2OC[C@@H]3OC(c4ccc(C)cc4)O[C@H]([C@H](O)CO)[C@@H]3O2)cc1` (some centres undefined), the Potency entry in test [1], in test [2], in [3], in test [4], in test [6] and in test [8] was “inactive” in each case. In addition, the Potency result in test [9] and in [10] was “inactive” in each case. The call in test [5] was inactive.

Consider `C1=CCCC1`, for which the Potency result in test [1], in [2], in [3], in [4], in [6] and in test [7] was “inactive” throughout. Besides, the Potency entry in test [8], in test [9] and in test [10] was “inactive” each time. The compound was called inactive in test [5].

In the case of `CCc1cccc(C)c1N(C(=O)C(=O)O)C(C)COC` (centres undefined), the Potency entry in test [1], in [2], in [3], in test [4], in [6] and in test [7] was “inactive” each time. The Potency entry in test [8], in test [9] and in test [10] was “inactive” in each case. The call in [5] was inactive.

For the compound `CCN(CCC#N)c1ccc(N=Nc2ccc([N+](=O)[O-])cc2)cc1`, the Potency entry in test [1], in test [2], in [3], in test [4], in test [6] and in test [7] was “inactive” throughout. The Potency entry in [8], in test [9] and in test [10] was “inactive” in each case. The call in test [5] was inactive.

As to `CC(=O)N(C)C`, the Potency entry in test [1] is “inactive”.

With `CC(C)(C)C1=CC(=O)C(C(C)(C)C)=CC1=O`, the Potency result in test [1], in test [2], in test [3], in [4], in [6] and in [7] was “inactive” in each case. For the same compound, the Potency result in [8] and in [9] was “inactive” each time. Besides, the call in test [5] was inactive.

Consider `Cn1c(=O)[nH]c2ncn(C)c2c1=O`, for which the Potency entry in test [1], in test [2], in test [3], in [4], in test [6] and in [7] was “inactive” throughout. For the same compound, the Potency entry in [8], in [9] and in test [10] was “inactive” in each case. Also, the outcome in test [5] was inactive.

`CC(c1cc(C(C)(C)C)cc(C(C)(C)C)c1O)c1cc(C(C)(C)C)cc(C(C)(C)C)c1O`: the Potency result in test [1], in test [2], in test [3], in test [4], in test [6] and in test [7] was “inactive” each time. In addition, the Potency result in test [8] and in test [9] was “inactive” each time. The compound was classed as inactive in [5].

Regarding `O=C(Cl)c1ccc(Cl)cc1Cl`, the Potency result in test [1], in test [2], in test [3], in test [4], in test [6] and in test [8] was “inactive” throughout. Moreover, the Potency result in test [9] is “inactive”. In addition, in [5], the compound was classed as inactive.

`c1ccc2cc3c4ccccc4c4ccccc4c3cc2c1`: the Potency entry in test [1], in test [2], in [3], in test [4], in test [6] and in test [7] was “inactive” each time. Moreover, the call in [5] was inactive. Besides, the Potency in [9] is 6.89 µM (active); in [10] it was 27.4 µM (active).

As to `CCc1cccc(C)c1N(C(=O)CS(=O)(=O)O)C(C)COC` (centres undefined), the Potency result in [1], in test [2], in test [3], in test [4], in test [6] and in test [7] was “inactive” in each case. For the same compound, the Potency entry in test [8], in test [9] and in test [10] was “inactive” each time. In addition, the compound was classed as inactive in [5].

(Values after PubChem BioAssay (Tox21).)
